The whole screen tested about 5,500 compounds, of which about 2,000 (36%) were called active. Another 18% or so got no clear call; they are omitted. Rule as the data show it: active = normalized growth mostly below about 0.91 (no sharp cut-off); inconclusive = no clear call, values can overlap the other calls; inactive = mostly above about 0.92. The list shows a part of the results.
Assay: chemical genetic growth profiling, strain panel (AID 1159580);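 also: tested at 20 µM; growth read once vehicle control cultures reached saturation at 30 °C; 1 = growth at the plate median or of vehicle wells; lower values mean less growth of the strain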
Details: S. cerevisiae deletion strains, growth OD
[1] = locus YAL040C, strain CLN3, hits give low values
[2] = locus YCL061C, strain MRC1 (second series), hits give low values
[3] = locus YDR363W, strain ESC2, hits give low values
[4] = locus YER002W, strain NOP16, hits give low values
[5] = locus YNL128W, strain TEP1, hits give low values
[6] = locus YNL175C, strain NOP13, hits give low values
[7] = locus YNL197C, strain WHI3, hits give low values
[8] = locus YNL224C, strain SQS1, hits give low values
[9] = locus YNL322C, strain KRE1, hits give low values
[10] = locus YOR083W, strain WHI5 (second series), hits give low values
[11] = locus YPL055C, strain LGE1, hits give low values

Measured: normalized growth

COc1ccc2c(c1)c(CC(=O)O)c(C)n2Cc1ccc(F)cc1
inactive: [1] 0.985 | [2] 1.01 | [3] 1 | [4] 0.999 | locus YGR078C, strain PAC10, hits give low values 1.01 | locus YMR307W, strain GAS1, hits give low values 0.99 | [5] 0.993 | [6] 1 | [7] 0.991 | [8] 0.985 | [9] 1.01 | [10] 1.02 | [11] 1.01 | locus YPL241C, strain CIN2, hits give low values 1.01

Clc1ccc(Cn2c(CN3CCCC3)nc3ccccc32)cc1
inactive: [1] 1.01 | [2] 0.996 | locus YDR150W, strain NUM1, hits give low values 0.996 | [3] 0.999 | [4] 1.01 | [5] 1.04 | [6] 1.02 | [7] 1.04 | [8] 1.02 | [9] 0.989 | [10] 1.02 | [11] 0.932

Reference: PubChem BioAssay AID1159580 (chemical genetic matrix, 2015)
